We go through 15 compounds from PubChem BioAssay (Tox21).

The source made the active and inactive calls. Calls come from the whole dose curve; as a rule, active = well fitted curve in the direction sought with a large enough effect in the repeat runs; inconclusive = weak or mixed curves; inactive = flat fitted curve, though single readings scatter.
% is set by controls: 0 for no effect and ±100 for the full control effect.

The experiment in a line: qHTS assay to test for compound auto fluorescence at 460 nm (blue) in HepG2 cells (AID 720687). Particulars: autofluorescence 405/460 nm, 1 h; series mostly up to 91.3 µM; fluorescence, % of fluorescent control: at the top concentration. Put shortly: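 HepG2 cells in MEM with 10% FBS, attached overnight at 37 C, were exposed to compound or DMSO for 1 hr at 37 C, 5% CO2. Blue fluorescence was read at 405/460 nm, with triamterene as reference fluorophore.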
As to `CCN(CC)Cc1nccn1-c1ccc([N+](=O)[O-])cc1C(=O)c1ccccc1Cl`, the “fluorescence, % of fluorescent control” value was -0.055% [at 46 µM] (inactive). On to `NC1CCC(CC2CCC(N)CC2)CC1` (stereo not given), for which the “fluorescence, % of fluorescent control” value is 0.113% (inactive).

As for `Nc1ccc(N=Nc2ccccc2)cc1`, the “fluorescence, % of fluorescent control” value was -0.915% (inactive). For `Clc1ccc(C(c2ccc(Cl)cc2)C(Cl)Cl)cc1`, the Potency result was “inactive”. Consider `Oc1cc(Cl)cc(Cl)c1`, for which the “fluorescence, % of fluorescent control” value is 0.0184% (inactive). As to `CCCCC(CC)COC(=O)c1ccccc1C(=O)OCC(CC)CCCC` (stereo not given), the “fluorescence, % of fluorescent control” value is -0.281% (inactive).

`CCN(CC)CCc1c[nH]c2ccccc12`: the “fluorescence, % of fluorescent control” value is -0.0962% [at 95.7 µM] (inactive).

On to `c1ccc(Nc2ccc(Nc3ccccc3)cc2)cc1`, for which the “fluorescence, % of fluorescent control” value was 0.0442% (inactive). With `CN(C)C(=S)SSC(=S)N(C)C`, the Potency result is “inactive”. In the case of `Oc1ccc2[nH]cc(CCCCN3CC=C(c4ccccc4)CC3)c2c1`, the “fluorescence, % of fluorescent control” value is -0.0832% [at 46 µM] (inactive). `CCOP(=S)(OCC)Oc1cc(C)nc(N(CC)CC)n1`: the “fluorescence, % of fluorescent control” value was 0.0071% (inactive). On the same count and under the same terms, the same measure for `COc1ccc2[nH]cc(CCN(C(C)C)C(C)C)c2c1`: 0.0247% [at 95.7 µM] (inactive). Consider `C=CCOC(=O)c1ccccc1N`, for which the “fluorescence, % of fluorescent control” value is 0.0076% (inactive). The same measure, in the same setting: the same measure for `CC1(C)[C@H](/C=C2\CCSC2=O)[C@@H]1C(=O)OCc1coc(Cc2ccccc2)c1`: 0.385% (inactive); for `Nc1ccccc1-c1ccccc1`: 0.0186% (inactive).
